Experimental findings from PubChem BioAssay AID651710 (Broad Institute, 2012) are described below.

Broadly, the inhibition is the change of the read-out against control, counted positive when it falls.

Each structure is given as a SMILES string. Screen size: about 360,000 compounds; about 1,600 (0.44%) were called active.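 The calls were made as follows: active = every replicate showing at least 50% inhibition; inconclusive = mean inhibition at least 50% but not in every replicate; inactive = the rest.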 The full list was thinned out, with actives kept by preference.

The target of this assay is DNA repair protein RAD52 homolog (Homo sapiens) (UniProt P43351). Put plainly: blockers of RAD52 strand annealing activity – biochemical, FRET, single point, set 2, primary screen (AID 651710). As to conditions: recombinant RAD52 DNA annealing, FRET fluorescence; at 18.7 µM; hits give high values.
Chain of DNA repair protein RAD52 homolog (Homo sapiens) (P43351 whole entry, looked up): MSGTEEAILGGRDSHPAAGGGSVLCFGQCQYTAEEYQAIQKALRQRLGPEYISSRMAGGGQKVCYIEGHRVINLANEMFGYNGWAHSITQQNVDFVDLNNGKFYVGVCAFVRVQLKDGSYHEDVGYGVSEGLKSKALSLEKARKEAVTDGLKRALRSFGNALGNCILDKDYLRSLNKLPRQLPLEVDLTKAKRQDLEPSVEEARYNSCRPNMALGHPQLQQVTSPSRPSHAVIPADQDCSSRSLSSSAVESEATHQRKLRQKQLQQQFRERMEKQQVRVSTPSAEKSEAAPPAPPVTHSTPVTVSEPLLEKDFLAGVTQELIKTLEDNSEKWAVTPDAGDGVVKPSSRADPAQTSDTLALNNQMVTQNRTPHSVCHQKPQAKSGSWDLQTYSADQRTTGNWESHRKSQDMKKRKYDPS
`COCC(=O)Nc1ccc2c(c1)OC[C@H](C)NC[C@H](C)[C@H](OC)CN(C)C2=O`: the inhibition was -2.26% (inactive).

With `COc1ccc(C(=O)COC(=O)c2ccc([N+](=O)[O-])s2)cc1OC`, the inhibition is -8.04% (inactive).

On to `CO[C@H]1CN(C)C(=O)c2cc(NC(=O)Nc3ccccc3F)ccc2OC[C@H](C)N(C)C[C@H]1C`, for which the inhibition was 4.64% (inactive).

For the compound `Cc1ccc(COc2ccc(C(=O)NN)cc2)cc1`, the inhibition is -18.7% (inactive).

As to `COc1ccc2[nH]c3c(C)c4cc[n+](C)cc4c(C)c3c2c1`, the inhibition was 94.3% (active).

In the case of `C[C@@H]1CN([C@@H](C)CO)C(=O)c2cc(NS(=O)(=O)c3cn(C)cn3)ccc2O[C@@H](C)CCCCO[C@H]1CN(C)S(=O)(=O)c1cccs1`, the inhibition was 99.3% (active).

Consider `CN(C)C(=O)C[C@@H]1C[C@@H]2c3cc(NC(=O)c4ccc5c(c4)OCO5)ccc3O[C@@H]2[C@H](CO)O1`, for which the inhibition was 5.11% (inactive).

As to `O=C(Cc1ccccc1)N1CC[C@@H]2[C@H](CO)Nc3ccc(-c4ccccc4)cc3[C@@H]21`, the inhibition was -10.7% (inactive).

Turning to `COc1ccc(NC(=O)N(C)C[C@@H]2Oc3c(NS(C)(=O)=O)cccc3C(=O)N([C@H](C)CO)C[C@H]2C)cc1`, the inhibition was 1.83% (inactive).

As to `CC(C)NC(=O)N(C)C[C@H]1OCCCC[C@H](C)Oc2ccc(NS(=O)(=O)c3ccc(Cl)cc3)cc2C(=O)N([C@@H](C)CO)C[C@H]1C`, the inhibition was 15.1% (inactive).

For `Cc1noc(C)c1S(=O)(=O)N(C)C[C@H]1Oc2ccc(NC(=O)CCN3CCOCC3)cc2CC(=O)N([C@H](C)CO)C[C@H]1C`, the inhibition was -2.41% (inactive).

For the compound `CN1CCN(c2nc(Nc3ccc(O)cc3)nc3ccccc23)CC1`, the inhibition is 72.4% (active).

Consider `Clc1ccccc1Nc1nc(NCc2cccs2)nc2ccsc12`, for which the inhibition is -19.9% (inactive).

Turning to `O=C(c1cnccn1)N1CC(=O)N2[C@H](C1)[C@@H](c1ccc(C#CC3CCCCC3)cc1)[C@@H]2CO`, the inhibition is 13.7% (inactive).

With `COCC(=O)Nc1ccc2c(c1)OC[C@H](C)N(Cc1ccccc1OC)C[C@@H](C)[C@@H](OC)CN(C)C2=O`, the inhibition is 5.08% (inactive).

Consider `C[C@@H]1CN([C@@H](C)CO)C(=O)c2cc(NC(=O)Nc3ccccc3)ccc2O[C@@H]1CN(C)Cc1ccccc1`, for which the inhibition is 8.18% (inactive).

Take `Oc1ccc(N=Cc2sc3ccccc3c2Cl)cc1`: the inhibition was 55.8% (active).

`C[C@H](CO)N1C[C@H](C)[C@H](CN(C)Cc2ccc(-c3ccccc3)cc2)Oc2ccc(NC(=O)Nc3ccc(F)cc3)cc2CC1=O`: the inhibition was -6.38% (inactive).

`CO[C@H]1CN(C)C(=O)c2ccc(NC(=O)Nc3ccccc3)cc2OC[C@@H](C)N(C(=O)CC2CC2)C[C@@H]1C`: the inhibition is 7.81% (inactive).

As for `O=C(C[C@@H]1CC[C@H]2[C@@H](COC[C@H](O)CN2S(=O)(=O)c2ccccc2)O1)NCCN1CCCC1`, the inhibition was 8.64% (inactive).

As for `CO[C@@H]1CN(C)C(=O)c2cc(NC(=O)Nc3cc(F)ccc3F)ccc2OC[C@H](C)N(C)C[C@@H]1C`, the inhibition was 22.6% (inactive).

For the compound `COc1cccc(NC(=O)Nc2ccc3c(c2)C(=O)N(C)C[C@@H](OC)[C@H](C)CN(CC2CC2)[C@H](C)CO3)c1`, the inhibition is 58.2% (active).

For the compound `COCC(=O)NC[C@@H]1[C@@H](c2ccc(C3=CCCC3)cc2)[C@@H](CO)N1C(C)=O`, the inhibition is 2.17% (inactive).

For `CCCC(=O)Nc1ccc2c(c1)C(=O)N(C)C[C@H](OC)[C@@H](C)CN[C@H](C)CO2`, the inhibition is -5.47% (inactive).

`COc1ccc(-c2cn(CC[C@H]3CC[C@@H](NC(=O)CCN4CCCCC4)[C@H](CO)O3)nn2)cc1`: the inhibition was -7.25% (inactive).

`CC1CN(c2nc(Nc3ccccc3)nc(N)c2[N+](=O)[O-])CC(C)O1` (stereo not drawn): the inhibition was -8.87% (inactive).

For `N#C[C@@H]1[C@@H](c2ccccc2C2=CCCC2)[C@H](CO)N1C(=O)NC1CCCC1`, the inhibition is -0.746% (inactive).

Take `Cc1cccc(N(C)C(=O)c2cc3c(=O)[nH]c4ccc(C)cc4c3s2)c1`: the inhibition is -6.65% (inactive).

For `C[C@@H]1CCCCO[C@H](CN(C)Cc2ccccc2)[C@H](C)CN([C@H](C)CO)C(=O)c2cc(NS(=O)(=O)c3ccc(Cl)cc3)ccc2O1`, the inhibition is 53.1% (active).

As for `C[C@H]1CN([C@@H](C)CO)C(=O)Cc2cc(NC(=O)Nc3ccc(F)cc3)ccc2O[C@@H]1CN(C)C(=O)NC1CCCCC1`, the inhibition was -2.6% (inactive).

With `COCc1c(C(=O)OCC(=O)Nc2ccc(OC(F)F)cc2)oc2ccccc12`, the inhibition was -1.64% (inactive).

In the case of `C[C@@H](NC(=O)C[C@H]1C[C@@H]2c3cc(NC(=O)c4ccc5c(c4)OCO5)ccc3O[C@@H]2[C@@H](CO)O1)c1ccccc1`, the inhibition is 8.57% (inactive).

Take `O=C1O[C@@H](c2ccccc2)[C@@H](c2ccccc2)N2[C@@H](c3ccccc3OCCO)[C@]3(C(=O)Nc4ccc(C#CC5(O)CCCCCC5)cc43)[C@@H](C(=O)N3CCCCCCC3)[C@H]12`: the inhibition was 6.97% (inactive).

`COc1ccccc1C(=O)N1O[C@]23C=C[C@]14C[C@@H](O)CC[C@]4(C)C2CC[C@]1(C)[C@@H]([C@H](C)/C=C/[C@H](C)C(C)C)CC[C@H]13` (stereo partly drawn): the inhibition was -15.6% (inactive).

For the compound `CC=Cc1ccc2n(c1=O)C[C@@H]1[C@@H](CO)[C@H](C(=O)NCC)[C@H]2N1CCC(F)(F)F` (mixture of isomers), the inhibition is 75.5% (active).

`CC(=O)c1cccc(-c2cnc3c(NC=O)cc(-c4ccc(N(C)C)cc4)cn23)c1`: the inhibition was -47.5% (inactive).

On to `Cc1c(C)n(Cc2ccc(Cl)cc2)c2ccc(C(=O)NCCCN3CCOCC3)cc12`, for which the inhibition is -12.7% (inactive).

`O=C(NCCc1ccccn1)c1cc(-c2ccc(Cl)cc2)nc2ccccc12`: the inhibition was -15.9% (inactive).

With `C[C@@H]1CCCCO[C@H](CN(C)Cc2ccccc2)[C@H](C)CN([C@@H](C)CO)C(=O)c2cc(NS(=O)(=O)c3ccccc3)ccc2O1`, the inhibition is 7.51% (inactive).

Regarding `CCS(=O)(=O)N1CCC(N2CCN(c3ccccc3)CC2)CC1`, the inhibition was -13% (inactive).

Turning to `CC(=O)N1[C@@H](CO)[C@H](c2ccccc2)[C@@H]1CN(C(=O)c1ccccc1)C(C)C`, the inhibition is -18% (inactive).

As to `CCN(CC)CCNC(=O)c1ccc(NC(=O)c2cc(-c3ccncc3)nc3ccccc23)cc1`, the inhibition was 54.5% (active).

For `CCCC1=Nc2cc(C(=O)NCCN3CCCC3)ccc2Sc2ccccc21`, the inhibition was 34% (inactive).
